Most compounds without a hit are left out; they make up all but 2.4% or so of the library.
Pf Dd2 growth: P. falciparum Dd2 growth inhibition; hit rate 2.3% among 94,000; SYBR Green, 72 h; stronger effect = lower value; activity change, % at 10 µM; in the data active = activity change below about -80%
C diff growth: blocks growth of Clostridium difficile. Clostridium difficile clinical isolate growth, OD600, 24 h; stronger effect = lower value. growth activity, negative = inhibition, % at 16 µg/mL (by protocol). hit rate 0.25% among 86,000;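 active = mean growth activity at or below -80% and every replicate also at or below -80%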;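 also: 0% = DMSO wells and -100% = levofloxacin 16 µg/mL wells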
Numbers without * were called inactive; . = no result shown; ! = not confirmed by another sample.

SMILES | Pf Dd2 growth | C diff growth
C[C@@H]1CN([C@@H](C)CO)C(=O)c2cc(NC(=O)NC3CCCCC3)ccc2O[C@@H](C)CCCCO[C@H]1CN(C)CC1CCCCC1 | -84.7* | .
CCC(=O)N1CC2(C1)CN(Cc1cccc(Cl)c1)[C@H](CO)c1c2c2ccc(OC)cc2n1C | -92.1* | 14.3
O=C(NC[C@@H]1N[C@@H](CO)[C@H]1c1ccc(C2=CCCCC2)cc1)c1cccc(F)c1 | -3.9 | -81.0*
Cc1ccccc1S(=O)(=O)N1CCCCN2[C@@H](CO)[C@@H](c3ccc(-c4ccccc4)cc3)[C@@H]2C1 | -75.3 | 0.6
COc1ccc2c3c(n(C)c2c1)[C@@H](CO)N(C(=O)c1ccccc1)CC31CCN(C)CC1 | -67.9 | 3.1
C[C@@H]1CN([C@@H](C)CO)C(=O)c2cccc(NC(=O)C3CC3)c2O[C@@H]1CN(C)Cc1ccc(C(=O)Nc2ccccc2N)cc1 | -14.0 | 4.0
COc1ccc(C#Cc2ccc([C@H]3[C@@H](CO)N4CCCCN(Cc5ccncc5)C[C@@H]34)cc2)cc1 | -53.0 | -3.9
C[C@H](CO)N1C[C@H](C)[C@@H](CN(C)C(=O)Nc2ccc(C(F)(F)F)cc2)OCCCC[C@H](C)Oc2ccc(NC(=O)Nc3cccc4ccccc34)cc2C1=O | -85.5* | -11.7
COc1ccc(C#Cc2ccc([C@@H]3[C@@H](CO)N4CCCCN(Cc5ccccc5F)C[C@@H]34)cc2)cc1 | -53.1 | 22.4
C[C@@H]1CN([C@@H](C)CO)C(=O)c2cc(C#Cc3cccc(F)c3)cnc2O[C@H]1CN(C)C(=O)c1ccccc1F | -76.8 | 1.6
Cc1ccc(S(=O)(=O)Nc2ccc3c(c2)C(=O)N([C@H](C)CO)C[C@@H](C)[C@@H](CN(C)Cc2ccncc2)OCCCC[C@@H](C)O3)cc1 | -57.1 | .
C[C@H](CO)N1C[C@H](C)[C@H](CN(C)C(=O)Nc2cccc3ccccc23)Oc2ccc(NC(=O)Nc3cccc4ccccc34)cc2CC1=O | -10.3 | -6.9
C[C@@H]1CN([C@@H](C)CO)C(=O)c2cccc(NC(=O)CCCCCC(=O)Nc3ccccc3N)c2O[C@H]1CN(C)C(=O)Nc1ccc(C(F)(F)F)cc1 | -83.7* | 0.3
C/C=C/c1ccc([C@H]2[C@@H](CO)N(CC3CCCC3)[C@@H]2CNC(=O)NC(C)C)cc1 | -94.0* | 31.6
CC(C)NC(=O)Nc1ccc2c(c1)C(=O)N([C@@H](C)CO)C[C@H](C)[C@H](CN(C)S(=O)(=O)c1ccc(F)cc1)O2 | 19.0 | 2.2
C[C@H](CO)N1C[C@H](C)[C@@H](CN(C)Cc2ccc(Cl)c(Cl)c2)Oc2ccc(NC(=O)CCCCCC(=O)Nc3ccccc3N)cc2CC1=O | -56.6 | 10.0
CCCN(C)C[C@H]1Oc2ncc(C#Cc3ccc(F)cc3)cc2C(=O)N([C@@H](C)CO)C[C@H]1C | -86.3* | 33.6
CN1c2ccc(-c3ccccc3)cc2[C@H]2[C@H](CCN2S(=O)(=O)c2ccccc2F)[C@H]1CO | -2.6 | 0.5
O=C(Nc1ccccc1F)N[C@@H]1CC[C@H](CCNC(=O)C2CCCCC2)O[C@H]1CO | -4.8 | .
CC(C)NC(=O)N1Cc2cc(C(=O)NC3Cc4ccccc4C3)nc(-c3cccc(-c4cccnc4)c3)c2[C@@H]1CCO | . | 7.1
COc1ccc(C#Cc2cccc(-c3nc(C(=O)N[C@@H]4CCN(Cc5ccccc5)C4)cc4c3[C@@H](CCO)N(S(=O)C(C)(C)C)C4)c2)cc1OC (stereo not given in full) | -88.2* | -2.4
COc1cccc(C#Cc2ccc([C@H]3[C@@H](C#N)N(C(=O)C4CCCC4)[C@@H]3CO)cc2)c1 | -83.3* | -3.6
CN(C)CC(=O)N1[C@@H]2c3cccc(=O)n3C[C@H]1[C@H](CO)[C@H]2C(=O)NCc1ccccc1 | . | 0.9
C[C@@H]1CN([C@H](C)CO)C(=O)Cc2cc(NC(=O)Nc3ccc4c(c3)OCO4)ccc2O[C@@H]1CN(C)Cc1ccc2c(c1)OCO2 | -0.4 | 6.6
COc1ccc(CN2CC3(CN(C(=O)Cc4ccncc4)C3)c3c([nH]c4cc(OC)ccc34)[C@@H]2CO)cc1 | -64.9 | -0.5
SMILES | Pf Dd2 growth | C diff growth
O=C(c1cnccn1)N1CC(=O)N2[C@H](CO)[C@@H](c3ccc(C#CCc4ccccc4)cc3)[C@H]2C1 | -51.2 | -6.5
COc1ccc(S(=O)(=O)Nc2ccc3c(c2)C(=O)N([C@@H](C)CO)C[C@@H](C)[C@H](CN(C)C(=O)Nc2cccc4ccccc24)OCCCC[C@@H](C)O3)cc1 | -32.8 | .
Cc1ccccc1-c1ccc([C@H]2[C@@H](CO)N3CCCCN(C(=O)Nc4cccc(F)c4)C[C@H]23)cc1 | -38.1 | -97.9*
Cc1noc(C)c1S(=O)(=O)N(C)C[C@@H]1OCc2ccccc2-c2c(n(C)c3ccccc23)C(=O)N([C@H](C)CO)C[C@@H]1C | -83.8* | -0.9
CCNC(=O)[C@@H]1[C@@H](CO)[C@@H]2Cn3c(cccc3=O)[C@@H]2N1Cc1ccccc1Cl | 0.0 | -3.9
Cc1cccc(S(=O)(=O)N2C[C@@H]3N[C@H](C2)C3c2ccc(-c3cccnc3)cc2)c1 (stereo not given in full) | -68.1 | -15.3
O=C(Cc1ccccn1)NCC[C@H]1CC[C@@H](NC(=O)c2ccccc2F)[C@H](CO)O1 | 4.9 | .
C/C=C/c1ccc([C@@H]2[C@@H](CO)N(c3nc(CC)cs3)[C@@H]2CNC(C)C)cc1 | -78.5 | 4.2
CN(C)C(=O)c1ccc(-c2cccc(-c3nc(C(=O)NC4CCCCC4)cc4c3[C@@H](CCO)N([S@](=O)C(C)(C)C)C4)c2)cc1 | -73.6 | .
C[C@@H]1CN([C@H](C)CO)C(=O)Cc2cc(NC(=O)c3ccncc3)ccc2O[C@@H]1CN(C)Cc1ccc(C(=O)Nc2ccccc2N)cc1 | -74.7 | 5.7
C[C@H](CO)N1C[C@H](C)[C@@H](CN(C)Cc2ccc(C(=O)Nc3ccccc3N)cc2)Oc2ccc(NC(=O)CCN3CCOCC3)cc2C1=O | -6.0 | 10.5
C[C@@H]1CN([C@@H](C)CO)C(=O)c2cc(NC(=O)Nc3ccc(C(F)(F)F)cc3)ccc2O[C@@H](C)CCCCO[C@@H]1CN(C)S(=O)(=O)c1ccc(Cl)cc1 | -86.4* | 1.2
COc1ccc(NC(=O)Nc2ccc3c(c2)C(=O)N([C@H](C)CO)C[C@@H](C)[C@H](CN(C)S(=O)(=O)c2ccc(OC)cc2)OCCCC[C@@H](C)O3)cc1 | -73.1 | 4.1
CC(C)CC#Cc1ccc2c(c1)O[C@H](CN(C)C(=O)Cc1ccccc1)[C@@H](C)CN([C@@H](C)CO)S2(=O)=O | -63.5 | 7.8
C[C@@H]1CN([C@@H](C)CO)S(=O)(=O)c2ccc(C#CC3CC3)cc2O[C@H]1CN(C)C | -17.3 | -0.9
CCCN(C)C[C@H]1OCCCC[C@@H](C)Oc2ccc(NC(=O)c3ccncc3)cc2C(=O)N([C@@H](C)CO)C[C@H]1C | -87.7* | -6.6
O=C(C1CCCC1)N1CC(=O)N2[C@@H](CO)[C@H](c3ccc(C#CCc4ccccc4)cc3)[C@@H]2C1 | -92.9* | 54.1
O=C(C[C@@H]1CC[C@H]2[C@@H](COC[C@@H](O)CN2C(=O)c2ccccc2F)O1)N1CCN(c2ccccc2)CC1 | -4.9 | 2.0
C[C@@H]1CCCCO[C@@H](CN(C)S(=O)(=O)c2ccc(Cl)cc2)[C@H](C)CN([C@H](C)CO)C(=O)c2cc(NC(=O)c3ccccc3)ccc2O1 | -85.1* | 1.9
COc1ccc(CN2CC3(CN(Cc4ccccc4OC)C3)c3c([nH]c4cc(OC)ccc34)[C@H]2CO)cc1 | -66.3 | 6.9
COc1ccc(CN(C)C[C@H]2OCCCC[C@H](C)Oc3ccc(NS(=O)(=O)c4ccccc4)cc3C(=O)N([C@@H](C)CO)C[C@H]2C)cc1 | -68.7 | -1.8
O=C(Nc1cccc(F)c1)N1CCCCN2[C@H](C1)[C@H](c1ccc(C#Cc3ccccc3)cc1)[C@@H]2CO | -23.2 | -2.0
C[C@@H]1CN([C@H](C)CO)C(=O)c2cc(NC(=O)NC3CCCCC3)ccc2O[C@@H](C)CCCCO[C@@H]1CN(C)C(=O)Nc1ccc(F)cc1 | -88.0* | 10.6
